Experimental data as given in the antibiotic and cytotoxicity screens of Wong et al. (2023).
In all, about 39,000 compounds went through this assay and about 500 (1.3%) were called active. The full list was thinned out, with actives kept by preference.

Test system: S. aureus RN4220
Assay: growth inhibition call (relative growth <= 0.2)
Conditions: 50 µM

Growth inhibition call, active:
Cc1ccccc1[C@@H](c1ncccc1C)N(C)C(=O)C1CCN(CCOc2ccc(Cl)cc2Cl)CC1
C[C@H]1CN([C@@H](C)CO)C(=O)CCCn2nncc2CO[C@@H]1CN(C)C(=O)Nc1ccc(C(F)(F)F)cc1
CCCCCCCCCC(=O)N[C@H]1[C@H](Oc2c3cc4cc2Oc2ccc(cc2Cl)[C@@H](O[C@@H]2O[C@H](CO)[C@@H](O)[C@H](O)[C@H]2NC(C)=O)[C@@H]2NC(=O)[C@H](NC(=O)[C@@H]4NC(=O)[C@H]4NC(=O)[C@@H](Cc5ccc(c(Cl)c5)O3)NC(=O)[C@@H](N)c3ccc(O)c(c3)Oc3cc(O)cc4c3)c3ccc(O)c(c3)-c3c(O[C@H]4O[C@H](CO)[C@@H](O)[C@H](O)[C@@H]4O)cc(O)cc3[C@H](C(=O)O)NC2=O)O[C@H](CO)[C@@H](O)[C@@H]1O
CO[C@H](CN(C)C(=O)C1CCOCC1)[C@H](C)CN(C(=O)Nc1ccc(C(F)(F)F)cc1)[C@H](C)CO
CO/N=C(\C(=O)N[C@@H]1C(=O)N2C(C(=O)O)=C(C)CS[C@H]12)c1csc(N)n1
Nc1ccc(Sc2ccc3ccccc3c2Cl)c(Cl)c1
CCC(CC)c1nc(Nc2ccccc2)c2ccccc2n1
COC(=O)[C@H]1c2cc3c(c(O)c2[C@@H](O[C@@H]2O[C@H](C)[C@H](OC)[C@](C)(OC)[C@@H]2OC)C[C@@]1(C)O)C(=O)c1c(O)cc2c(c1C3=O)O[C@H]1O[C@@]2(C)[C@@H](O)[C@H](N(C)C)[C@@H]1O
COc1c(N2CC3CCCNC3C2)c(F)cc2c(=O)c(C(=O)O)cn(C3CC3)c12.Cl (centres undefined)
C[C@H](CO)N1C[C@H](C)[C@H](CN(C)C(=O)CN(C)C)Oc2cc(C#Cc3ccccc3)ccc2S1(=O)=O

Growth inhibition call, inactive:
CO[C@@H]1CN(C)C(=O)c2ccc(NC(=O)CN(C)C)cc2OC[C@@H](C)N(C(=O)C2CCOCC2)C[C@H]1C
CCCN(CCC)[NH2+][O-]
COc1ccc2c3c([nH]c2c1)[C@@H](CO)N(C[C@]13CCN(CC1)C(=O)NC(C)C)C(=O)CN1CCOCC1
C[C@@H]1CN([C@@H](C)CO)S(=O)(=O)c2ccc(Br)cc2O[C@H]1CN(C)S(=O)(=O)c1ccc(F)cc1
Cc1ccc(C)c(Cc2cc(Cl)ccc2Cl)c1
C[C@H](CO)N1C[C@H](C)[C@H](CN(C)Cc2cccc(F)c2)Oc2cc(C#CC3CC3)ccc2S1(=O)=O
COc1ccc(NC(=O)N(C)C[C@H]2OCCCC[C@@H](C)Oc3ccc(NC(=O)Nc4ccccc4)cc3C(=O)N([C@H](C)CO)C[C@H]2C)cc1
O=C(NO)c1cccc(C(=O)N/N=C/c2cc(I)cc(I)c2O)c1
Cc1noc(C)c1NC(=O)Nc1ccc2c(c1)C(=O)N([C@@H](C)CO)C[C@@H](C)[C@H](CN(C)C(=O)Nc1ccc(C(F)(F)F)cc1)O2
C[C@@H]1CN([C@H](C)CO)C(=O)c2cc(NS(=O)(=O)c3ccccc3)ccc2O[C@@H](C)CCCCO[C@@H]1CN(C)C(=O)c1ccccc1
CC(=O)CC(c1ccccc1)c1c(O)c2ccccc2oc1=O (centres undefined)
CC1C(NC(=O)C(=NOC(C)(C)C(=O)O)c2csc(N)n2)C(=O)N1S(=O)(=O)O (centres undefined)
COc1cc(C)c(C(=O)O)c(O)c1
CO[C@H]1O[C@H](CO)[C@@H](OC(=O)Nc2ccc(Br)cc2)[C@@H]2OC(=O)[C@H](Cc3cccc(Br)c3)C/C=C/C[C@@H](Cc3cccc(Br)c3)C(=O)O[C@@H]12
CCn1cc(C(=O)O)c(=O)c2cnc(N3CCNCC3)nc21
C[C@H]1CN([C@@H](C)CO)C(=O)CCCn2cc(nn2)CO[C@H]1CN(C)C(=O)Nc1ccc(C(F)(F)F)cc1
C[C@H]1CN([C@@H](C)CO)C(=O)c2cc(NC(=O)Cc3ccccc3)ccc2O[C@H]1CN(C)C(=O)Nc1cccc2ccccc12
C[C@@H]1CN([C@H](C)CO)C(=O)c2cc(/C=C/c3ccccc3)cnc2O[C@@H]1CN(C)C(=O)C1CCOCC1
Cc1cncc2cccc(S(=O)(=O)N[C@H]3CN[C@@H](COC(=O)NCCOCCOCCN)C3)c12
C[C@@H]1CN([C@H](C)CO)C(=O)c2cccc(NC(=O)Nc3cccc4ccccc34)c2O[C@@H]1CN(C)C(=O)Nc1ccc2c(c1)OCO2
Nc1ncn(C[C@@H](O)CO)c2nc(Br)nc1-2
Cc1ccc(C(=O)O)c(=O)n1C
CNC(=O)Cn1cc(Br)cn1
COc1ccc2c3c([nH]c2c1)[C@H](CO)N(Cc1ccc(cc1)Cl)C[C@]13CCN(CC1)Cc1nccs1
C[C@@H]1CN([C@H](C)CO)C(=O)c2cccc(NC(=O)C3CC3)c2O[C@H]1CN(C)S(=O)(=O)c1ccc(F)cc1
Cc1ccc(S(=O)(=O)Nc2cccc3c2O[C@H](CN(C)Cc2ccc(C(F)(F)F)cc2)[C@H](C)CN([C@@H](C)CO)C3=O)cc1
CC(C)[C@H]1CC[C@@H](C)C[C@@H]1NC(=O)c1cccc2ccccc12
Nc1nnc(CC(=O)N2CCCCC2)o1
Cc1noc(C)c1NC(=O)N(C)C[C@@H]1Oc2ccc(NC(=O)Nc3ccc(C(F)(F)F)cc3)cc2C(=O)N([C@H](C)CO)C[C@@H]1C
